The structures appear in SMILES notation. Calls of active or inactive are those of the source. Unless noted, the rule behind the calls is not given here.

Drawing on PubChem BioAssay, this text covers z-score and composite z-score for nine molecules.

Assay [1] can be described thus: resazurin metabolic signal in HepG2 cells – cell-based, resazurin fluorescence, 24 h, PK04 Diversity Set, profiling panel (AID 1172). The settings on record: HepG2 viability, higher = more signal. A general note: Resazurin is reduced to fluorescent resorufin, in cell work by metabolically active cells.
Assay [2] is described as follows: budding yeast growth changes without added modifier – OD600, strain BY4716, 24 h, basal condition, primary screen (AID 1173). To be noted: S. cerevisiae BY4716 growth, OD600, 24 h; higher = more signal, called active from +8 up or from −8 down.
Assay [3] is described as follows: viability profiling in MM1S myeloma cells – cell-based, resazurin fluorescence, basal, 24 h, PK04 Diversity Set, profiling panel (AID 1174).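 Note: MM1S multiple myeloma cell line.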 The settings on record: higher = more signal, called active from +8 up or from −8 down.
Assay [4] concerns the target Dihydroorotate dehydrogenase (quinone), mitochondrial (Plasmodium falciparum (isolate 3D7)) (UniProt Q08210). Kind of assay: inhibition of P. falciparum DHODH – biochemical, C-terminal His tag, absorbance 600 nm, primary screen (AID 1175).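 Note: recombinant parasite enzyme with a five histidine tag at its C terminus.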 To be noted: PfDHODH enzyme, DCIP absorbance 600 nm; higher = more signal, called active from +8 up or from −8 down.
A short description of assay [5]: inhibition of PAO1 biofilm formation – strain PAO1, LB-PBS medium, absorbance 600 nm, primary screen (AID 1176). The settings on record: P. aeruginosa PAO1 growth/biofilm, A600, 12 h; higher = more signal.
Assay [6] is described as follows: growth modulation of vineyard yeast isolate – strain RM11-1a, OD600, basal, 24 h, primary screen (AID 1177).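 Note: cultures grown under basal conditions with no added stressor.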 The settings on record: S. cerevisiae RM11-1a growth, OD600, 24 h; higher = more signal, called active from +8 up or from −8 down.
Assay [7] is described as follows: growth of efflux-deficient E. coli DRC39 – strain DRC39, OD650, 24 h, E. coli filamentation inducers, primary screen (AID 1178).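 Note: growth measured as culture turbidity by optical density at 650 nm.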 The settings on record: E. coli DRC39 acrAB, higher = more signal, called active from +8 up or from −8 down.
The nature of assay [8]: growth of efflux-deficient E. coli DRC39 – strain DRC39, OD650, 48 h, E. coli filamentation inducers, primary screen (AID 1179).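 Note: screen aims at cell division blockers that make cells filament.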 The settings on record: E. coli DRC39 delta-acrAB growth, higher = more signal, called active from +8 up or from −8 down.
Assay [9] in a line: viability profiling in RPMI8226 myeloma cells – cell-based, resazurin fluorescence, basal, 24 h, PK04 Diversity Set, profiling panel (AID 1180).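 Note: RPMI8826 multiple myeloma cell line at 5000 cells per well.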 To be noted: higher = more signal.
The target of assay [10] is E3 ubiquitin-protein ligase XIAP (Homo sapiens) (UniProt P98170). Kind of assay: small molecules binding XIAP protein – biophysical, small-molecule microarray, fluorescence 635 nm, primary screen (AID 1181).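 Note: score merges 667 nm emission and signal to noise over triplicate slides.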 The settings on record: higher = more signal.
Sequence of E3 ubiquitin-protein ligase XIAP (Homo sapiens) (P98170 whole entry, looked up, the tested form may be a part): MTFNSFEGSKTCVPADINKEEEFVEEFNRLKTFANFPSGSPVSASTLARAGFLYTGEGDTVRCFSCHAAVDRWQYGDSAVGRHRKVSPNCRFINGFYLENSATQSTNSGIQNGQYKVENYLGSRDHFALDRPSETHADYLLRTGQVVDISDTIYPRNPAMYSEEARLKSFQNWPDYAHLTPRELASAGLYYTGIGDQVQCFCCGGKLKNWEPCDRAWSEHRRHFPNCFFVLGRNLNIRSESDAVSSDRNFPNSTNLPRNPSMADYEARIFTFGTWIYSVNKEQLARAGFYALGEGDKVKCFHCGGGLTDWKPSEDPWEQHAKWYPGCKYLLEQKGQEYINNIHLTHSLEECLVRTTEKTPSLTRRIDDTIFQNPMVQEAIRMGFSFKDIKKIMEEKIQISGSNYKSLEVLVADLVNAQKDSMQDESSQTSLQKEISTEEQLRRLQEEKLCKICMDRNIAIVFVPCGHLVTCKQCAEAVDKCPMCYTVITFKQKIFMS
Assay [11] has as its system XIP peptide (Xip251-270) binding. Briefly: XIP fragment 251-270 binding compounds – biochemical, small-molecule microarray, fluorescence 635/667 nm, 0.1 µg/mL protein, primary screen (AID 1182). To be noted: fluorescent protein binding, 635 nm, higher = more signal, called active from +8 up or from −8 down.
In assay [12] the test system is XIP peptide (Xip251-270). Kind of assay: compounds binding XIP fragment 251-270 – biochemical, small-molecule microarray, fluorescence 635/667 nm, 0.5 µg/mL protein, primary screen (AID 1183). The settings on record: fluorescence 635 nm, higher = more signal.
Assay [13] is described as follows: blood-stage malaria parasite viability loss – strain 3D7, DAPI fluorescence, 100 nL, primary screen (AID 1184).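 Note: parasites grown inside human red blood cells in medium with human serum.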 To be noted: P. falciparum 3D7 growth, 3 d, higher = more signal.
The target in assay [14] is Homeobox protein Hox-A13 (Mus musculus) (UniProt Q62424). Briefly: disruptors of Hoxa13 oligonucleotide interaction – biochemical, fluorescence polarization, labeled oligonucleotide, primary screen (AID 1185). To be noted: Hoxa13:DNA binding, 15 min, higher = more signal, called active from +8 up or from −8 down.
Sequence of Homeobox protein Hox-A13 (Mus musculus) (Q62424 whole entry, looked up): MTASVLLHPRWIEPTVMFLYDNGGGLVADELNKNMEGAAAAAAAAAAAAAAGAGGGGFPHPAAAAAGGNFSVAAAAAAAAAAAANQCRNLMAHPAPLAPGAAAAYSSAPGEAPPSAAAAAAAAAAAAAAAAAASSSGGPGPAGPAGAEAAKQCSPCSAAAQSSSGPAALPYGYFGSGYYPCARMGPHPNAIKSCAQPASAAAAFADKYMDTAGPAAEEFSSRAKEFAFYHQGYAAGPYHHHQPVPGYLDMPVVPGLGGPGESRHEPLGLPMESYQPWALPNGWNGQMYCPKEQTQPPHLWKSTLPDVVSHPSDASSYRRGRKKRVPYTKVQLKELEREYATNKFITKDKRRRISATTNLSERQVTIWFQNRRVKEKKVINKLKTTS
Assay [15] in a line: blockers of DNA damage checkpoint Chk1 activation – imaging, HeLa, hydroxyurea, phospho-Chk1 antibody, percent positive cells, primary screen (AID 1186). To be noted: hydroxyurea-induced phospho-Chk1 immunofluorescence imaging, higher = more signal.
Assay [16] can be described thus: blockers of DNA damage checkpoint Chk1 activation – imaging, HeLa, hydroxyurea, phospho-Chk1 nuclear intensity, primary screen (AID 1187). The settings on record: hydroxyurea-induced phospho-Chk1 immunofluorescence imaging, higher = more signal.

Sequence of Dihydroorotate dehydrogenase (quinone), mitochondrial (Plasmodium falciparum (isolate 3D7)) (Q08210 whole entry, looked up): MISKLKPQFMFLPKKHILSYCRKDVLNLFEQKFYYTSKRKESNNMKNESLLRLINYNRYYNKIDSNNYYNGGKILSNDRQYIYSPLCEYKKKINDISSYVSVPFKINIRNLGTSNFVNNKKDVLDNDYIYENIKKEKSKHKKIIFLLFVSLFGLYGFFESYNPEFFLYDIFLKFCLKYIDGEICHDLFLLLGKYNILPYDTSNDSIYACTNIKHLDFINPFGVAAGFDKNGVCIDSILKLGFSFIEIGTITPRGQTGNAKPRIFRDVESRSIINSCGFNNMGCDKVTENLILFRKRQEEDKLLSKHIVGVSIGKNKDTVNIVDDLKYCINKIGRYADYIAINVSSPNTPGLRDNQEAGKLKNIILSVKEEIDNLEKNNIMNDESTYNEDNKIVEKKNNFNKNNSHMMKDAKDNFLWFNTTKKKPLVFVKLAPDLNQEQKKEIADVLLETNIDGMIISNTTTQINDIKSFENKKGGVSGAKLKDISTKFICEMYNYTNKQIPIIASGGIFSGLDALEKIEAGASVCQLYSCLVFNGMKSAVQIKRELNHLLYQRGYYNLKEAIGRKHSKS

For `COc1ccc([Si](C)(C)[C@H]2[C@H](CC(=O)N3Cc4ccccc4C[C@H]3CO)O[C@@]3(C(=O)N(c4ccccc4)c4ccccc43)[C@@H]2C)cc1`, the z-score in assay [1] is 0.635; in [2], -1.89 (inactive); in assay [3], -2.45 (inactive); in assay [5], 0.0943 (inactive); in assay [6], 0.578 (inactive); in [7], 0.346 (inactive). For the same molecule, the z-score was -0.288 (inactive) in assay [8]; -2.1 in assay [9]; -2.01 in assay [13]; -5.4 (inactive) in assay [14]; -0.447 (inactive) in [15]; -0.786 (inactive) in [16]. Also, the composite z-score in [4] was -1.05 (inactive); in assay [10], -0.209; in assay [11], 0.065 (inactive); in [12] it was 0.765.
As to `CC(C)OC(=O)CC(=O)CC(O)c1cccc([N+](=O)[O-])c1` (centres undefined), the z-score in [1] is -0.476; in [2], -3.08 (inactive); in assay [3], 0.326 (inactive); in [5], 1.1 (inactive); in assay [6], -2.42 (inactive); in assay [7], 0.704 (inactive). Also, the z-score is 2 (inactive) in assay [8]; 0.083 in [9]; -0.165 in assay [13]; -0.516 (inactive) in assay [14]; -0.242 (inactive) in assay [15]; -0.299 (inactive) in assay [16]. Besides, the composite z-score in [4] was -2.1 (inactive); in assay [10], 0.15; in [11] it was 0.52 (inactive); in [12], 0.089.
With `C=CCN1Cc2ccccc2[C@H]2OC(c3ccc(OCCCO)cc3)=N[C@@]2(CCS(=O)(=O)c2ccccc2)C1=O`, the z-score in [1] was -0.439; in [2] it was 1.11 (inactive); in assay [3] it was -0.321 (inactive); in assay [5], 1.2 (inactive); in assay [6] it was 0.86 (inactive); in assay [7], -0.135 (inactive). For the same molecule, the z-score is -0.342 (inactive) in [8]; -0.0829 in assay [9]; -2.18 in [13]; -3.88 (inactive) in assay [14]; -0.163 (inactive) in assay [15]; -0.237 (inactive) in assay [16]. In addition, the composite z-score was 0.2 (inactive) in assay [4], -0.0599 in assay [10], 1.61 (inactive) in assay [11] and 0.767 in assay [12].
`CC(C)(C)OC(=O)CC[C@@]1(C(=O)NCCN2CCOCC2)N=C(c2ccc(OCCCO)cc2)O[C@@H]1c1ccccc1CN=[N+]=[N-]`: the z-score in assay [1] was 0.535; in assay [2] it was -0.51 (inactive); in assay [3], -0.743 (inactive); in [5], -0.0988 (inactive); in [6], -0.922 (inactive); in assay [7] it was -0.407 (inactive). Moreover, the z-score in [8] was -0.721 (inactive); in assay [9] it was -0.28; in assay [13], -0.41; in assay [14] it was -4.93 (inactive); in assay [15], -0.0412 (inactive); in assay [16] it was -0.301 (inactive). Besides, the composite z-score in assay [4] was -0.918 (inactive); in assay [10] it was -0.0559; in assay [11] it was 0.158 (inactive); in [12] it was 0.729.
Turning to `CN(C)C(=O)[C@@]1(Cc2ccccc2CN=[N+]=[N-])COC(c2ccc(OCCCO)cc2)=N1`, the z-score in assay [1] is 1.01; in [2], -4.86 (inactive); in assay [3] it was -1.19 (inactive); in [5], -0.732 (inactive); in [6], 3.73 (inactive); in [7] it was 1.04 (inactive). Also, the z-score in [8] is 1.58 (inactive); in assay [9], 0.196; in [13], -2.08; in assay [14], -5.02 (inactive); in [15], -0.439 (inactive); in assay [16], -0.521 (inactive). For the same molecule, the composite z-score in assay [4] was -0.311 (inactive); in assay [10], 0.153; in assay [11] it was 0.182 (inactive); in assay [12], 0.62.
`CC(C)C(O)C1C=CC2C(=O)NC(=O)C2N1Nc1ccccn1` (centres undefined): the z-score in [1] is -0.984; in assay [2], 0.754 (inactive); in [3] it was -1.69 (inactive); in assay [5], 0.612 (inactive); in [6], 0.696 (inactive); in assay [7], -1.03 (inactive). The z-score in assay [8] is 0.125 (inactive); in assay [9], -1.23; in [13], 0.17; in [14], -3.11 (inactive); in assay [15], -0.446 (inactive); in assay [16], -0.67 (inactive). Further, the composite z-score in assay [4] is 0.48 (inactive); in assay [10] it was 0.106; in assay [11], 0.163 (inactive); in [12] it was 0.943.
In the case of `C=CCC(OC(C)=O)[C@@H]1[C@@H](N(Cc2cccc3ccccc23)C(=O)c2ccc(-c3ccccc3)cc2)c2cc(OCCCO)ccc2N1C(=O)Cc1ccc2ccccc2c1` (some centres undefined), the z-score in assay [1] was 0.236; in assay [2] it was 0.716 (inactive); in assay [3], 0.331 (inactive); in assay [5], 0.444 (inactive); in assay [6], -0.368 (inactive); in [7], -0.416 (inactive). Besides, the z-score in assay [8] is -0.236 (inactive); in assay [9], 0.193; in assay [13] it was 0.0788; in assay [14] it was -0.896 (inactive); in [15], 0.547 (inactive); in assay [16] it was 0.582 (inactive). Moreover, the composite z-score in [4] was -0.0628 (inactive); in assay [10], -0.179; in assay [11], -0.419 (inactive); in assay [12], -0.347.
Consider `O=C(NCc1ccccc1)[C@@H]1c2ccccc2C(=O)N(Cc2ccc(OC(F)(F)F)cc2)[C@H]1c1ccc(CO)cc1`, for which the z-score in assay [1] was 0.299; in assay [2], -0.103 (inactive); in [3], 0.61 (inactive); in assay [5], -0.109 (inactive); in [6], -0.486 (inactive); in [7], 0.822 (inactive). The z-score was 0.387 (inactive) in [8]; 1.5 in [9]; -0.655 in assay [13]; -2.53 (inactive) in assay [14]; 0.0188 (inactive) in [15]; 0.243 (inactive) in assay [16]. The composite z-score is -0.197 (inactive) in [4], 0.371 in assay [10], -0.304 (inactive) in [11] and 0.56 in assay [12].
For `NCCCCCCNC(=O)[C@@H]1C[C@@H]2C(=O)N3CCC[C@H]3C(=O)N2[C@@H]1c1cccc(OCCO)c1`, the z-score is 0.158 in assay [1]; -1.44 (inactive) in assay [2]; 0.711 (inactive) in [3]; -1.23 (inactive) in [5]; -0.853 (inactive) in [6]; 0.699 (inactive) in [7]. The z-score is 0.768 (inactive) in [8]; -0.0931 in assay [9]; -0.772 in assay [13]; -4.9 (inactive) in assay [14]; -0.705 (inactive) in assay [15]; -0.405 (inactive) in assay [16]. Further, the composite z-score is 0.101 (inactive) in assay [4], -0.0172 in assay [10], 2.08 (inactive) in [11] and 0.2 in [12].
